The values below come from PubChem BioAssay (NCI).

This is part of a sample that, as a whole, favours compounds with a hit. Of some 83,000 tested, about 20% had one in any assay.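 Assay: single dose, 48 h. Readout: percent growth (0 = no net growth; negative = cell death). Active: <10.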 A number with no mark means an inactive call. Active and inactive are the calls of the source.

The subject of the experiment is HL-60(TB) leukemia. Briefly: NCI-60 one-dose screen, 48 h (100 = growth as untreated, 0 = no growth, -100 = all killed). Conditions: 10 µM unless noted.
With `CCCCCCN(CCCCCC)CCC(O)c1ccc2ccccc2c1` (stereo not given), the growth was 42.4%.
The result for `CC(CN1CCN(CCOCCO)CC1)CN1c2ccccc2Sc2ccc(Cl)cc21` (stereo not given) reads 80.8%; that for `O=C1C=CC(=O)N1C1CCCCCCCCCCC1`, -9.95% (active).
The result for `COc1ccc(/C=C/C(=O)c2ccc(NC(=O)CSc3nnc(-c4ccc(OC)c(OC)c4)n3-c3ccccc3)cc2)cc1` reads 54.8%.
Then `O=C(Nc1ccc(Nc2cc(Nc3ccccc3)ncn2)cc1)Nc1cc(C(F)(F)F)ccc1F`, with 106%; and `Cc1nn(-c2ccc(Cl)cc2)c(=O)n1CCOc1ccccc1Cl`, with 106%.
As to `C/C(=N\NC(=O)Cn1c(-c2ccc(S(C)(=O)=O)cc2)nc2ccccc21)c1ccc(Cl)cc1`, the growth is 74.8%.
Turning to `C=CCOc1ccc(/C=C2\SC(=S)N(CCc3ccc(O)cc3)C2=O)cc1`, the growth is 38.9%.
Then `O=C(Nc1ncc(Cc2cc(C(F)(F)F)ccc2Cl)s1)c1cccs1`, with 30.6%; and `CCCCCCCCCCCCCCCCCCNCc1ccc(Cl)cc1`, with -65.8% (active).
The result for `C=CC(=O)N(C)[C@H]1C[C@H]2OC(C)(C1OC)n1c3ccccc3c3c4c(c5c6ccccc6n2c5c31)C(=O)NC4` (stereo not given in full) reads -11.2% (active); that for `Cc1cccc(C)c1-c1cc(Cc2ccc(Cl)cc2)c(=O)[nH]n1`, 90.8%; that for `CN(C)c1ccc(N)c2ccccc12`, 43.5%.
Consider `C#CCOc1ccc2ncnc(N3CCN(C(=O)CCl)CC3)c2c1`, for which the growth was 73.4% [8.25 µM].
Then `CC1(C)CC(C(=O)OCCCCCCCCCCC[P+](c2ccccc2)(c2ccccc2)c2ccccc2)C(C)(C)N1O` (stereo not given), with -70.8% (active); and `Cc1ccc(S(=O)(=O)OCCCOS(=O)(=O)c2ccc(C)cc2)cc1`, with 54.4%; and `CCOC(=O)C(CCN(C)C)c1ccccc1` (stereo not given), with 88.8%.
`COc1cc(-c2nc3ccccc3s2)ccc1NC(=O)COc1ccc(Cl)cc1`: the growth is 56.3%.
The result for `COc1ccc(-c2nc3cc(C(=O)Nc4cc(OC)c(OC)c(OC)c4)ccc3n2C2CCCCC2)cc1` reads 85.9%.
Take `COc1ccc(C2=NNC(c3cc(Cc4ccc(O)c(C5CC(c6ccc(OC)cc6)=NN5)c4)ccc3O)C2)cc1` (stereo not given): the growth was 17.2%.
Then `Nc1cc(F)ccc1[N+](=O)[O-]`, with 115%.
For the compound `COc1ccc(OC)c(C(=O)Nc2cccc(-c3cc(=O)c4ccccc4o3)c2)c1`, the growth was 89.4%.
The result for `CCCCCCCCCCCCOC(=N)N(C)C` reads 91.9%; that for `C=C1C(=O)O[C@H]2[C@H]1CC/C(COC(=O)NCc1ccc(Cn3c(=O)sn(-c4ccc(OC)cc4)c3=O)cc1)=C\CC[C@@]1(C)O[C@@H]21`, -18% (active); that for `COc1cc(/C=N/Nc2ncc(-c3cc4cc5c(cc4o3)OCO5)s2)cc(OC)c1OC`, 14.7%.
Then `O=c1c2cc(C(F)(F)F)ccc2sc2c(NCCCNCCO)nc3ccccc3c12`, with -19% (active); and `CCOC(=O)n1cc(-c2nonc2-c2cn(C)c3ccccc23)c2ccccc21`, with 1.6% (active); and `O=S(=O)(O)c1cc(O)c2c(N=Cc3ccccc3O)c(S(=O)(=O)O)ccc2c1`, with 101%.
Then `CCN(CC)c1ccc(/C=C/C2=[N+](C)c3ccccc3C2(C)C)cc1`, with 11.3%.
Turning to `COc1ccc(NC(=O)C2CC3C=CC2C3)c([N+](=O)[O-])c1` (stereo not given), the growth is 86.2%.
Turning to `NC(=O)c1c(NC(=O)c2ccc3ccccc3c2)sc2c1CCC(=O)C2`, the growth was 50.9%.
The result for `O=Nc1c(-c2c(O)[nH]c3cc(Br)ccc23)[nH]c2ccccc12` reads -51.3% (active); that for `Cc1ccc(S(=O)(=O)n2cc(C(=O)C(=O)Nc3ccncc3)c3ccccc32)cc1`, 16.1%.
Then `Nc1nc(Nc2ccccc2SSc2ccccc2Nc2nc(N)nc(C(Cl)(Cl)Cl)n2)nc(C(Cl)(Cl)Cl)n1`, with 11.5%; and `N#Cc1ccc([N+](=O)[O-])o1`, with 108%; and `CC1(C)c2ccccc2C(=O)C1(Br)Cc1ccccc1` (stereo not given), with 9.51% (active).
Then `c1ccc(-c2nn(-c3ccccc3)[n+](-c3ccccc3-c3ccccc3)n2)cc1`, with -31.4% (active).
As for `CCCCCCCCCCCC(=O)[O][Sn]([CH2]CCC)([CH2]CCC)[CH2]CCC`, the growth is -44.1% (active).
Then `Cc1c(N2CCCCC2)[nH]c2ccccc12`, with 101%; and `CCN1CCN(CC(=O)Nc2ccc(-c3cn4c(n3)sc3cc(Oc5ccnc(C(=O)NC)c5)ccc34)cc2)CC1`, with -35.4% (active).
